Screens from PubChem BioAssay.
Compounds with a hit are over-represented: about 4.8% of the library has one in this group of screens.
ssDAF-12 act: activators of S. stercoralis DAF-12 nuclear receptor; 370,000 compounds, 1% hits; HEK293 ssDAF-12/GRIP1 lit1-tk-luc reporter, luminescence; % of 3 µM dafachronic acid response; activation, % at 6.8 µM;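 active = activation above the mean over all tested compounds plus 3 SD, cut at about 0.9% in these data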;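 also: 0% = DMSO-only wells and 100% = 3 µM delta7-dafachronic acid wells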
SMARCA2 activ: SMARCA2 function activation, primary screen; MG213 cells, MMTV-luciferase reporter, dexamethasone, overnight; activation, % at 9.1 µM; 370,000 compounds, 1% hits; AID 652017; in the data active = activation above about 7.8%;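 also: 0% = vehicle wells and 100% = reference activator wells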
hgDAF12 agonist: agonists of H. glycines DAF-12 nuclear receptor; HEK293 GAL4-hgDAF12 UAS-luciferase reporter, agonist luminescence; normalized to butyrate control; activation, % at 6.8 µM; 370,000 compounds, 1.8% hits;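 active = activation above a cutoff set at the mean of all screened compounds plus 3 SD, cut at about 10% in these data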;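 also: 0% = DMSO wells and 100% = sodium butyrate wells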
DAX1 inh-1: inhibits human nuclear receptor DAX1; P51843; HEK293 Gal4-DAX1 luciferase reporter, luminescence; inhibition, % at 6.75 µM; 340,000 compounds, 0.99% hits; AID 504766;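 active = inhibition above the mean over all tested compounds plus 3 SD, cut at about 4.2% in these data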;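 also: 0% = DAX1-transfected cells with DMSO and 100% = empty-vector control cells with DMSO; inhibition shows as a rise in luminescence from relieved DAX1 repression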
DAX1 inh-2: inhibitors of DAX1 repression of SF-1 activated StAR promoter; HEK293T StAR-luciferase reporter, SF-1/DAX-1 repression relief; inhibition, % at 6.8 µM; 370,000 compounds, 1.1% hits;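 active = inhibition above the mean over all tested compounds plus 3 SD, cut at about 3.6% in these data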;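 also: 0% = DAX-1 cells with DMSO and 100% = cells lacking DAX-1 with DMSO; higher inhibition means more luminescence from relief of DAX-1 repression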
hcDAF12 agonist: H. contortus DAF-12 activation, primary screen | AID 652067 | 370,000 compounds, 1.4% hits | activation, % at 6.8 µM | HEK293 hcDAF-12 lit1-tk-luc reporter, luminescence; 0% DMSO, 100% Δ7-dafachronic acid;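 active = activation above the mean of all tested compounds plus 3 SD, cut at about 5.5% in these data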;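 also: 100% = response to 3 µM Δ7-dafachronic acid high control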
DAX1 conf: confirmation of human DAX1 (NR0B1) inhibitors; AID 652134; inhibition, % at 6.8 µM; shares compounds with DAX1 inh-2; HEK293T StAR-promoter luciferase reporter, SF-1/DAX-1 repression; 2,400 compounds, 87% hits;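 active = inhibition above the average of every tested compound plus 3 SD, cut at about 3.8% in these data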;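 also: 0% = DAX-1 cells with DMSO and 100% = no DAX-1 control cells with DMSO; active compounds raise luminescence by relieving repression of the StAR reporter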
Target sequence (P51843 whole entry, looked up): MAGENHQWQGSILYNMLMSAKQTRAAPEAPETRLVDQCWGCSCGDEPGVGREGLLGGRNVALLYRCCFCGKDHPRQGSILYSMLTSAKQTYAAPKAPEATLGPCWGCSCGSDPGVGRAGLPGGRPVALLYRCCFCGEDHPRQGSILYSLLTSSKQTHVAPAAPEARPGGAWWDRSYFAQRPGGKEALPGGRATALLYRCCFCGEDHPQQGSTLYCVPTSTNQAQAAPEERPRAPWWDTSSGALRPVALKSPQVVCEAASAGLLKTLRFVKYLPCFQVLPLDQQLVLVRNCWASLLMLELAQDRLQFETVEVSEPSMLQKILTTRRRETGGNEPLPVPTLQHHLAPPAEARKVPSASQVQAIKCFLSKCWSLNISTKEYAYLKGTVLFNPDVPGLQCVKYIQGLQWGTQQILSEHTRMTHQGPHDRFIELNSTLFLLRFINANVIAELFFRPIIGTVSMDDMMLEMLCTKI
SF1 mutant ctr: counter-screen for DAX1 inhibitors: nonselective inhibitors with SF-1 AF2 mutant; inhibition, % at 6.8 µM; shares compounds with DAX1 inh-2; AID 652136; 2,400 compounds, 78% hits; HEK293 StAR-luciferase, luminescence;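 active = inhibition above the mean of all tested compounds plus 3 SD, cut at about 3% in these data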;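 also: 0% = DAX-1 transfected cells with DMSO and 100% = cells without DAX-1 with DMSO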
An asterisk follows results filed as active; · = no result given.

SMILES | ssDAF-12 act | SMARCA2 activ | hgDAF12 agonist | DAX1 inh-1 | DAX1 inh-2 | hcDAF12 agonist | others
CC/C(=N\Nc1cccc2ccccc12)c1c(O)[nH]c(=O)[nH]c1=O | 1.3* | -2 | 1 | -3 | -1 | 2
COc1ccc(N2C(=O)NC(=O)/C(=C/c3cccc(OC(=O)c4cccs4)c3)C2=O)cc1Cl | -1 | -1 | 1 | · | 0 | 5.8*
NCCNc1ccc([N+](=O)[O-])c2cccnc12 | -2 | 7 | 6 | 6.0* | 1 | 2
C=CCn1c(O)c(C=NCCN2CCOCC2)c(=O)[nH]c1=S | -2 | -2 | 1 | 2 | 0 | -1
O=c1[nH]cnc2nc(-c3ccc(N(CCCl)CCCl)cc3)[nH]c12 | -1 | 6 | 8 | 1 | 5.5* | 2 | DAX1 conf=11*;SF1 mutant ctr=0
OC1(c2ccccc2)CCNC2CCCCC21 (configuration not stated) | -1 | -2 | 0 | 0 | 0 | -1
C=CCOC(=O)c1ccccc1N | -1 | -3 | -4 | 1 | 1 | -3
CN1C(=O)c2ccccc2NC(=O)C1Cc1ccccc1 (configuration not stated) | 0 | 1 | 0 | 4.9* | 0 | -1
O=C(Cc1c[nH]c2ccccc12)NNCc1ccc(N(CCCl)CCCl)cc1 | 49* | -4 | 1 | 1 | -1 | 4
C=C1[C@@H](C)C2[C@H](Cc3ccccc3)NC(=O)[C@]23[C@H](OC(C)=O)/C=C/[C@@](C)(O)C(=O)[C@@H](C)C/C=C/[C@H]3[C@@H]1O (some centres not stated) | 0 | 6 | -2 | · | 13* | 1 | DAX1 conf=17*;SF1 mutant ctr=-2
C/C(=N\NC(=O)c1ccccc1)c1c(O)n(C2CCCCC2)c(=O)[nH]c1=O | 0 | -1 | 10 | 1 | 6.0* | 4 | DAX1 conf=2;SF1 mutant ctr=2
Cc1cc(C)c(C(=O)N2CCC3(CC2)OCCO3)c(C)c1 | -2 | -1 | 3 | -1 | 0 | 0
CC(C)C1C(C#N)=C(N)Oc2c1c(=O)oc1ccccc21 (configuration not stated) | -1 | -5 | -2 | 0 | 4.0* | 0
CC(=O)c1ccc(NC2=NCCCS2)cc1 | -1 | 0 | 2 | 1 | 1 | -1
O=C(Cc1ccc(N(CCCl)CCCl)cc1)NC(Cc1ccc(Cl)cc1)C(=O)O (configuration not stated) | -1 | 0 | 1 | 2 | 0 | -2
O=C(Nc1ccc(Cl)cc1)OC1CN2CCC1CC2 (configuration not stated) | -1 | -2 | 7 | 1 | 1 | 1
CC1=Nc2ccccc2/C1=C/c1c(O)n(C)c(=O)[nH]c1=O | 1 | -2 | 2 | 3 | 0 | 6.4*
COC(=O)C1C2c3ccccc3C(c3ccccc32)C1C(=O)OC (configuration not stated) | -1 | 2 | -2 | 0 | 0 | -1
O=C(CN1CC(c2ccccc2)CC1=O)Nc1ccc(F)cc1 (configuration not stated) | -2 | -1 | 2 | 5.2* | -1 | -2
O=P(O)(O)Cc1ccccc1OP(=O)(c1ccccc1)c1ccccc1 | -2 | -4 | -2 | 0 | 0 | -2
CN1C2CCC1C(C(=O)Oc1ccccc1)C(c1ccc(Cl)cc1)C2 (configuration not stated) | -1 | -5 | -1 | · | 0 | -1
Cc1ccc(NP(=O)(Oc2ccccc2)Oc2ccccc2)cc1 | -1 | -4 | -2 | -1 | 0 | 0
COc1ccc(CN2CCN(c3ccccc3F)CC2)cc1O | -1 | 1 | 0 | 4.5* | 0 | -1
CC1=NCCc2c1[nH]c1ccccc21 | 1.0* | 1 | -1 | 0 | 0 | 6.3*
CC(C)C(NC(=O)C(C(C)C)N(C)C)C(=O)N(C)C(C(=O)N1CCCC1C(=O)N1CCCC1C(=O)NCc1ccccc1)C(C)C (configuration not stated) | 0 | -2 | -7 | 1 | 5.4* | 0 | DAX1 conf=21*;SF1 mutant ctr=-7
SMILES | ssDAF-12 act | SMARCA2 activ | hgDAF12 agonist | DAX1 inh-1 | DAX1 inh-2 | hcDAF12 agonist | others
OC12CCCCC1C(c1ccccc1)NCC2 (configuration not stated) | -1 | 6 | 4 | 4.3* | 0 | -1
COc1ccc(C(=O)C2CCCN(CCc3ccccc3)C2)cc1OC (configuration not stated) | 0 | -1 | 1 | · | 6.3* | 3 | DAX1 conf=6.0*;SF1 mutant ctr=3.7*
Cc1ccc(N)c(N)c1 | 0 | -3 | 10 | -2 | 6.6* | 3 | DAX1 conf=5.5*;SF1 mutant ctr=3.2*
c1ccc2oc(-c3ccc4c(c3)CNCc3cnnn3-4)cc2c1 | 0 | 7 | 9 | · | 5.0* | 0 | DAX1 conf=7.0*;SF1 mutant ctr=4.6*
Clc1ccccc1NC1=NCCCS1 | -1 | 0 | 1 | 0 | 0 | 0
O=[N+]([O-])c1ccc(N2CC2)c([N+](=O)[O-])c1 | -1 | 4 | -4 | 0 | -2 | -1
CCN(CC)C(=O)c1ccc(NC(=O)Nc2ccccc2F)cc1 | 0 | 4 | 11* | -5 | 6.5* | 5 | DAX1 conf=8.9*;SF1 mutant ctr=4.2*
CCc1ccc(N2C(=O)NC(=O)/C(=C\c3cccn3CCOc3ccc(C(C)C)cc3)C2=O)cc1 | -2 | 2 | 1 | -2 | 0 | 2
c1cc(C2N3CCCN2CC3)ccn1 (configuration not stated) | -2 | 1 | 0 | 0 | 0 | -2
NC(=O)c1cn(C2OC(CO)C(O)C2O)c2ncnc(N)c12 (configuration not stated) | -3 | -13 | -15 | -3 | -3 | -4
CN1CCN(C(=O)COc2ccc3ccccc3c2)CC1 | 0 | 1 | 3 | 0 | 0 | 1
CCCCn1c(O)c(C(C)=NCC2CCCO2)c(=O)[nH]c1=O (configuration not stated) | -1 | 5 | 1 | 0 | 0 | -1
O=C(c1cc2cc(Cl)ccc2[nH]1)N1CCC2(CC1)OCCO2 | 1 | 4 | 6 | 1 | 4.6* | 6.4* | DAX1 conf=3;SF1 mutant ctr=3.8*
Cc1ccc(-c2nn(Cc3ccccc3)cc2C(=O)O)cc1 | 0 | 2 | 1 | 5.3* | 0 | 3
